Data: the supplement of paper PMC6555819

Key:
Experiment in all cases: PBM binding z-score (relative to random genomic background probes); higher = stronger binding; sequences stand for … in GC…GCGATTGACAGCGTAGAATGAAGG
[1] = tested on: PPARg:RXRa DBDmut IVT, anti-RXR (DBD mutation: RXRa K156A/R161A, NR concentration 270 nM, RXRa partner concentration 90 nM)
Method in brief: (§1)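 Probes were double-stranded and carried 34-nt variable regions with direct-repeat seeds, single-nucleotide variants, half-site ablations and random human genomic background sequences, printed on custom Agilent 4×180K protein-binding microarrays. Arrays were incubated 1 h with ligand-free nuclear receptor dimers in PBS pH 7.4, 2% milk, 0.02% Triton X-100, 1 mM DTT, 0.2 mg/mL BSA and 0.4 mg/ml salmon testes DNA. Antibodies against each partner (one per run) detected binding, and scanned fluorescence was regression-normalized. Binding z-scores use the random background probes as reference.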

[2] = tested on: PPARg:RXRa IVT, anti-PPARg (NR concentration 270 nM, RXRa partner concentration 90 nM)
Method in brief: as §1

[3] = tested on: PPARg DBDmut:RXRa IVT, anti-PPARg (DBD mutation: PPARg1 K132A/R137A, NR concentration 270 nM, RXRa partner concentration 90 nM)
Method in brief: as §1

[4] = tested on: PPARg DBDmut IVT, anti-PPARg (DBD mutation: PPARg1 K132A/R137A, NR concentration 270 nM)
Method in brief: as §1

[5] = tested on: PPARg homodimer (NR concentration 180 nM)
Method in brief: as §1

[6] = tested on: PXR:RXRa (NR concentration 270 nM, RXRa partner concentration 90 nM)
Method in brief: as §1

[7] = tested on: PXR homodimer (NR concentration 270 nM)
Method in brief: as §1

[8] = tested on: RARa:RXR (NR concentration 270 nM, RXRa partner concentration 90 nM)
Method in brief: as §1

[9] = tested on: RARa homodimer (NR concentration 270 nM)
Method in brief: as §1

[10] = tested on: RARb:RXRa (NR concentration 270 nM, RXRa partner concentration 90 nM)
Method in brief: as §1

Sequence	PBM binding z-score [1]	PBM binding z-score [2]	PBM binding z-score [3]	PBM binding z-score [4]	PBM binding z-score [5]	PBM binding z-score [6]	PBM binding z-score [7]	PBM binding z-score [8]	PBM binding z-score [9]	PBM binding z-score [10]
CTCGTAAGGTCGGTTGAGGTGAGTATACGGATAA	0.0738	0.679	-0.123	0.104	0.333	2.72	0.279	1.82	-0.0631	2.29
CCAGACAGGTGAGAAGGTAACTAAGCCTCGATTA	0.948	0.601	-0.627	-0.192	0.387	-0.327	0.346	-0.102	0.36	0.585
TCTGCTAGGTCAACGATGGTCAGCTAGTCTGCTA	3.64	4.26	-0.411	-0.961	0.415	1.42	-1.07	2.26	-1.08	4.06
ACATGTAGGTTAGCTGGGGTCATTCAGACTAGGC	5.83	4.97	2.39	2.35	6.39	6.77	5.5	6.23	2.18	3.1
CGAACTAGGTCATCCAGGACAGTCAATACATTGA	8.57	8.35	3.88	2.33	1.98	2.25	1.6	2.83	0.712	3.95
CGGACTAGGTCAAGGACAGTGAATCTCCGCACGC	7.61	7.26	-0.333	-0.703	0.837	0.934	-0.0489	1.7	0.338	3.49
CGAACTAGGTCATCCAGGGCAGTGAATACATTGA	8.06	8.48	5.35	1.78	2.66	2.66	1.95	2.47	0.454	4.29
CCTGCTAGGGCAATGGTCAGCTAAAGCAGCTCGC	1.55	1.76	-1.07	-1.49	-0.322	-0.655	-0.95	-0.343	-1.1	1.15
TCTTGTAGATCAACTGGAGGTTAAGAAAGATCGA	1.68	0.919	0.402	0.432	-0.255	0.704	-0.291	1.13	-0.0829	0.631
GCGTACGGGTCAAAGGTTATAGCATGAATAGAAT	2.3	4.85	0.234	2	4.07	6.11	0.08	8.62	0.0431	4.64
ACTAGCAGGCCAAGTTTGGGCCACTCAAACAAAG	0.654	0.241	-1.11	-0.696	-1.66	-0.855	-0.899	-0.593	-1.32	0.466
CTCGAAAGGTCGGTTGAGGTTAGTATACGGATAA	-0.0127	0.923	0.234	-0.683	1.47	4.96	0.435	3.04	0.202	3.06
TCATATAGGTAATACAGGGGAAAGTCGGCATCTA	4.42	2.56	1.36	0.581	0.957	0.783	0.581	1.08	0.911	0.566
TCATATAGGTAAACAGGTCAAAGTCCGTAAGTTA	5.17	5.48	3.64	1.86	2.44	2.77	0.953	3.52	1.47	2.8
CGTCCAAGGTCAACGGTCAGTGAAGAGATGACGG	3.45	4.39	0.975	0.233	2.65	4.02	0.701	4.66	0.466	5.55
TCTGCTAGGTCAGTTGGACAGCTAACGAGCTGCC	2.28	2.83	0.449	0.399	-0.587	-0.183	-1.13	-0.205	-1.3	3.26
CGAACTTGGTCAAGGACAGTGAATCTCCGCACGC	1.01	0.689	-0.557	-0.422	-0.784	-0.25	-0.515	-0.377	-0.435	1.34
CGTCCAAGGTCAAGGTCAGTTAAAGAGACTCGAA	3.64	4.64	0.996	0.327	3.84	5.2	1.12	5.74	1.83	5.81
ACTAGCAGGCCAAGGGTCCCTCAAGATTAGTCCG	0.0687	0.882	-0.919	-0.963	-0.0936	-0.598	-0.427	-0.327	-1.05	0.381
CGTCAAATTTCAAGGTAACGTAACAGAAAGCAGC	-0.147	0.739	1.23	0.951	0.422	0.33	-0.166	0.634	0.311	0.427
CGAACTAGGTCAGAACAGGACAGTGTAGGATGAT	7.44	7.53	3.18	2.19	1.06	0.998	0.228	0.95	0.229	3.07
CCATACAGGTGAAAGGTAACTCAGTCTGGTACGC	4.44	4.52	0.453	0.514	1.27	1.12	0.206	1.99	0.894	1.44
TGTCAAAGTTCAAAGGTAACATAAGTATCCACAC	0.298	4.93	1.53	2.04	3.31	5.72	4.18	6.28	1.65	5.24
CATACAGGGGCAGCTAGGCCAGAGTAGGGACGGC	-0.41	0.399	-0.422	-0.72	-0.555	-0.802	-0.878	-0.828	0.188	1.17
CCTAGCAGGCCAATCTGTGTCACTCAAGGCTTGA	2.87	2.13	-1.03	-1.32	-0.244	-0.438	-0.358	-0.217	-0.52	0.211
